Pf growth 48h: P. falciparum growth inhibition at 48 hours (one generation) | hit rate 5.9% among 310,000 | P. falciparum luciferase growth in erythrocytes, 48 h | Potency, µM (doses to about 28.7 µM), usual class: inhibitors
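Luciferase-expressing parasites in RBCs, 2% Hct / 0.1% parasitemia final; RPMI 1640 + 0.5% Albumax; 37 C, 5% CO2, one generation; luminescence read-out, lower signal = inhibition.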
AMA1 RON2 block: disrupts binding of P. falciparum AMA1 to RON2 | Potency, µM (top dose mostly 58.2 µM), actives largely listed as inhibitors | AlphaScreen AMA1-biotinylated RON2 peptide binding | hit rate 0.2% among 360,000; also: nearly all actives have a fitted effect of over 45% in size
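AMA1 (3D7) with his tag at 25 nM final met compounds first, then biotinylated RON2 peptide at 25 nM; detection used donor plus acceptor beads, 10 µg/mL apiece, read by AlphaScreen after 30 min at room temperature.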
Pf growth 96h: P. falciparum growth inhibition at 96 hour, primary screen for plastid delayed-death inhibitors; Potency, µM (highest dose often 28.7 µM), actives largely listed as inhibitors; hit rate 6.9% among 320,000; P. falciparum luciferase reporter growth, 96 h; AID 504834
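Cell-based qHTS: luciferase-tagged P. falciparum in erythrocytes (2% hematocrit, 0.05% parasitemia final) incubated with compounds for 96 hours, 37 C, 5% CO2; luciferase detection reagent then added and luminescence measured.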
HCV inhibitor: HCV inhibition | Huh7.5.1 HCVcc-Cre infection, luciferase reporter, 44 h | Potency, µM (top dose mostly 41.8 µM), usual class: inhibitors | hit rate 3.4% among 340,000
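Whole-lifecycle infectious HCVcc-Cre system; cells 1,000/well, compound then virus (~0.5 moi) added 4 h after plating, 44 h culture. Luciferase read 15 sec following 15 min substrate incubation, room temp.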
Hits are given with their value; n = inactive; u = inconclusive; x = no result given; ! = a repeat was not active; [ ] = another dose, or the depositor's remark. An excerpt weighted towards active compounds, which were near 11% of everything screened. Calls follow the shape of the dose curve; as a rule, active = well fitted curve in the direction sought with a large enough effect; inconclusive = small, poorly fitted or top-dose-only effect, or another doubt; inactive = no such curve, though single readings can be large; an effect the other way counts as inactive or inconclusive.

SMILES	Pf growth 48h	AMA1 RON2 block	Pf growth 96h	HCV inhibitor
COCCNC(=O)CN1CCC(NC(=O)Nc2ccc(C(F)(F)F)cc2)CC1	n	n	n	11µM!
COc1ccc2nc3c(cc2c1)c(NC(=O)c1cccs1)nn3CC(C)C	u	n	n	u
Cc1ccc(C(=O)N2CCN(c3ccc(NC(=O)COc4ccccc4C)cc3)CC2)cc1	8.3µM	n	u	11µM
CC(CNC(=O)CCC(=O)N1CCOc2ccccc21)c1ccccc1 (centres undefined)	n	n	u	n
CCn1c(=O)c2sccc2n2c(CCCC(=O)NCc3cccnc3)nnc12	n	n	13µM	n
CCO[C@@H]1OC(C(=O)N2CCN(Cc3ccc4c(c3)OCO4)CC2)=C[C@H](c2coc3ccccc3c2=O)[C@H]1CCCO	u	n	u	n
Cc1ccc(S(=O)(=O)Nc2cccc(C(=O)NC3CCN(Cc4ccccc4)CC3)c2)cc1F	u	n	u	u
Cc1ccc(C(=O)NC2CC3CCC(C2)N3Cc2ccco2)cc1 (centres undefined)	n	n	n	n
Cc1ccccc1-n1nnnc1SCC(=O)Nc1ccc(N2CCN(C)CC2)cc1	n	n	n	n
COc1ccc(OC)c(CCNC(=O)Cn2nc(C)c3c(C)n(-c4ccc(C)cc4)nc3c2=O)c1	n	n	u	1.1µM
Cc1ccc(C(=O)Nc2ccon2)cc1S(=O)(=O)N1CCCC1	n	n	x	n
O=C(O)CNC(=O)CC1S/C(=N/N=C2\CSC(=O)N2)NC1=O (centres undefined)	n	39.8µM	n	n
O=C1Nc2c(c(=O)[nH]c(=O)n2Cc2ccccc2)C1(NS(=O)(=O)c1ccccc1)C(F)(F)F (centres undefined)	n	n	14.7µM	n
O=C(NC(=S)NC1C2CC3CC(C2)CC1C3)c1ccccc1 (centres undefined)	n	n	10µM	n
CCn1cc(C(=O)N[C@@H](CCSC)C(=O)NC(C)(C)CO)c(=O)c2cc3c(cc21)OCO3	1.9µM	n	1.5µM	n
CCCn1c2c(c(=N)c3c1CCC3)CCCC2	0.37µM	n[11.6 µM]	0.12µM	n
COCCNC(=O)C1(C)CCCN(C(=O)c2cccc(Cl)c2)C1 (centres undefined)	x	n	x	x
O=C(NCc1ccc(F)cc1F)[C@@H]1CCCN1C(=O)[C@@H]1CCCN1C(=O)c1ccc(Cl)cc1	x	n	x	x
O=C(CN1C(=O)c2ccccc2C1=O)C(O)CN1C(=O)c2ccccc2C1=O (centres undefined)	x	n	x	x
CCN(CC)CCN(Cc1cc2ccc(C)cc2[nH]c1=O)C(=S)Nc1ccccc1C(=O)OC	13µM	n	n	u
O=C(CCN1C(=O)COc2ccccc21)NCCCN1CCN(c2ccccc2F)CC1	n	n	2.6µM	n
COc1ccccc1C1C(C#N)=C(N)Oc2cc(C)n(CCCn3ccnc3)c(=O)c21 (centres undefined)	n	n	x	n
CCCCCc1cc(=O)oc2c(C(CCN3CCCC(C)C3)c3ccc(N(C)C)cc3)c(OC)cc(OC)c12 (centres undefined)	u	14.1µM	8.28µM	n
Cc1ccc(COC(=O)NCc2cccnc2)cc1	n	n	u	n
CCN1CCN(c2cc(C)nc(-c3ccccc3O)n2)CC1	u	n	u	u
SMILES	Pf growth 48h	AMA1 RON2 block	Pf growth 96h	HCV inhibitor
O=C(NCCOc1nc(N2CCCCC2)nc(N2CCOCC2)n1)Nc1ccccc1	n	n	x	8.9µM
Cc1ccc(-c2nnc(CSc3nc4cc5c(cc4cc3C)OCO5)o2)cc1	n	n	13µM	u
CC(C)n1ncc2c(C(=O)O)cc(C3CC3)nc21	n	n	n	n
CCN(CC)CCCNC(=O)C1c2ccccc2C(=O)N(CCOC)C1c1ccc(F)cc1 (centres undefined)	n	n	13.1µM	n
CCOC(=O)C1=C(C)NC(C)=C(C(=O)OCC)C1C(=O)OCC(=O)N1CCOCC1	x	n	x	n
OC(CCN1CC2CCC(CC2)C1)(Cc1ccccc1)c1ccco1 (centres undefined)	x	n	x	n
COc1ccccc1NC(=O)c1ccc(S(=O)(=O)N(C)c2ccccc2)cc1	n	n	n	n

High-throughput results (PubChem BioAssay)
